# PubChem BioAssay (NCI)
# “And” between values parts separate entries of the source, which are not always exact repeats. Equal entries are not always repeated. About 83,000 compounds went through this panel and 20% of them were active in at least one assay; those are over-represented in the sample as a whole.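 Treatment: one concentration, 48 hours, 96-well format. Scoring: percent growth, with anything below 10 considered active.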 Values without a mark were called inactive. The source made the active and inactive calls.
# System: MDA-MB-468 breast
# Assay: NCI-60 one-dose screen, 48 h (100 = growth as untreated, 0 = no growth, -100 = all killed)
# Settings: 10 µM unless noted
row,SMILES,growth
1,Cc1ccc(C2CC(c3cccs3)=NN2c2ccc(S(N)(=O)=O)cc2)s1 (configuration not stated),16.3%
2,CC(O)CN(CC(C)O)c1ccc2c(c1)Cc1cc([N+](=O)[O-])ccc1-2 (configuration not stated),100%
3,Cc1ccc(NC(=O)C(Cl)Cl)cc1,90.9%
4,c1ccc2cc(C[n+]3ccn(Cc4ccc5ccccc5n4)c3)ccc2c1,-26.3% (active) and -3.7% (active)
5,CC(=O)c1cccc(NS(=O)(=O)c2cccc(C(=O)Nc3ccc(Br)cc3)c2)c1,1.14% [25 µM] (active)
6,C=CCN1CCCC1=O,96.5%
7,N[C@H]1CCC[C@@H]1NCCCCN1C(=O)c2cccc3cccc(c23)C1=O,50.4%
8,Cc1ccc(Sc2sc(-c3ccccc3)nc2[P+](c2ccccc2)(c2ccccc2)c2ccccc2)cc1,-61.8% (active)
9,c1cnc2[nH]cc(-c3csc(-c4cn(CCCN5CCCCC5)c5ccccc45)n3)c2c1,70.2%
10,C=C(C)[C@@H]1CC[C@]2(C(=O)O)CC[C@]3(C)[C@H](CC[C@@H]4[C@@]5(C)C/C(=C/c6ccccn6)C(=O)C(C)(C)[C@@H]5CC[C@]43C)[C@@H]12,9.64% (active)
11,COc1ccc(/C=C/c2c(C(=O)/C=C/c3ccc(Cl)cc3)c(C)nc3ccccc23)cc1,34.7%
12,Cc1cc2nc3c4cc(Cl)ccc4n(CC(=O)NCCN(C)C)c3nc2cc1C,60.6%
13,C=C(C)[C@@H]1C[C@H](O)Cc2cc(F)ccc2N1,89.3%
14,COc1cc(/C=C2\CN(S(=O)(=O)c3ccc(C)cc3)C/C(=C\c3cc(CN4CCCCC4)c(O)c(OC)c3)C2=O)cc(CN2CCCCC2)c1O,-63.3% (active)
15,COc1cc(/C=C/C(=O)c2c(C)nc3ccccc3c2/C=C/c2ccc(C)cc2)cc(OC)c1OC,18.9%
16,O=C(O)/C(=C/c1ccc(O)cc1)c1ccccc1,96.9%
17,O=C1Cc2ccccc2C(=O)O1,112%
18,CCOC(=O)CN1CCC(C(=O)OCC)CC1,114%
19,O=C(CCCCCCN1CC(=O)N2[C@@H](c3ccc(Cl)s3)c3[nH]c4ccccc4c3C[C@H]2C1=O)NO,30.7%

row,SMILES,growth
1,O=C(N/N=C\c1ccc([N+](=O)[O-])cc1)c1ccc2nc(-c3ccc(Br)cc3)[nH]c2c1,-33% (active)
2,COc1cc2nc(Cl)nc(Nc3cccc(C(=O)/C=C/c4ccccc4)c3)c2cc1OC,68.9%
3,COC(=O)C(Cc1ccccc1)Nc1nc(NC(Cc2ccccc2)C(=O)OC)nc(N2CCOCC2)n1 (configuration not stated),108%
4,CS(=O)(=O)c1ccc(-c2cc(-c3nnc(SCC(=O)Nc4ccc(C(=O)/C=C/c5ccc(Cl)cc5)cc4)n3-c3ccccc3)c3ccccc3n2)cc1,93.2%
5,COc1ccc(C(=O)/C=C/c2cn(-c3ccccc3)nc2-c2cccc(Nc3ccnc4cc(Cl)ccc34)c2)cc1,75.7%
6,O=C(Nc1cccc2c1C(=O)c1cccc(Nc3cccc4c3C(=O)c3cccc(NC(=O)c5ccccc5)c3C4=O)c1C2=O)c1ccccc1,126%
7,C#Cc1c2c(c(OC)c3c1OCO3)[C@H]([C@H]1OC(=O)c3c1ccc(OC)c3OC)N(C)CC2,79.9%
8,COc1cccc(NC(=O)c2sc3nc4c(cc3c2N)C(=O)CCC4)c1,49.5%
9,COc1cc2cn3c4ccc(O)cc4[nH]c(=O)c3c2cc1OC,-27.4% (active)
10,COc1ccc2[nH]c(O)c(/C=c3/cc4c(c(-c5ccc(F)c(OC)c5)n3)=Nc3ccccc3-4)c2c1,-70.4% (active)
11,COc1cc(C2CC(=O)Nc3c2ccc2ccccc32)cc(Br)c1OC (configuration not stated),-34.3% (active)
12,CCCCNC(=O)NS(=O)(=O)Cc1ccccc1,112%
13,COc1ccc(/C=C2/C(=O)Nc3cc(Cl)c(-c4csc(N)n4)cc32)cc1,0.87% (active)
14,Nc1nc2ccc(-c3nc4ccc5[nH]ncc5c4c4c3CCCC4)cc2s1,112%
15,O=C1C(Cl)=C(Nc2ccc3cn[nH]c3c2)C(=O)c2ccccc21,-82.9% (active)
16,CCCCOc1nc2ccc(Cl)cc2cc1/C=C/C(=O)/C=C/c1ccc(OC)cc1,113%
17,CN1CCN(C(=O)OCCOCCOC(=O)N2CCN(C)CC2)CC1,107%
18,CC(=O)Nc1cc(F)cc(C(F)(F)F)c1Cl,86.3%
